The other results are listed elsewhere or left out. Calls of active or inactive are those of the source.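 How the source made its calls, unless noted: active means reconfirmed compounds whose average cytotoxicity reaches 50% or more; inactive means the rest.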
Tested on: not listed separately
Assay: PPC-1 cell viability loss – ATP content luminescence, cytotoxicity control for TRAIL apoptosis potentiator project, confirmation (AID 1447);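 further: 0% = DMSO-treated cells and 100% = wells holding medium but no cells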
Settings: PPC-1 viability, ATPlite luminescence, overnight; at 5 µM; active compounds read high
With COc1cccc(/C=C/C(=O)Nc2ccc3c(c2)OCCO3)c1 the cytotoxicity was 48.7% (inactive). For CCOc1ccc(-c2ccc(SCC(=O)N3CCOCC3)nn2)cc1, the cytotoxicity was 57.7% (active). With CCCCCCCCn1c2c(c(=N)c3c1CCC3)CCCC2 the cytotoxicity was 42.7% (inactive). In the case of N/C(=N\OC(=O)c1ccc([N+](=O)[O-])cc1)c1ccccn1, the cytotoxicity is reported as 11.3% (inactive). With CCOC(=O)c1c(C)[nH]c2c1-c1ccccc1C(=O)C2=O the cytotoxicity was 96.4% (active). With CNC(=O)CSc1nnc(CCc2ccccc2)n1-c1ccccc1 the cytotoxicity was 0.9% (inactive). In the case of COC(=O)c1nc(NC(=O)c2ccc(Cl)cc2)n[nH]1, the cytotoxicity is reported as 12.1% (inactive). In the case of Cc1nc(-c2ccc(Cl)cc2)sc1C(=O)NN, the cytotoxicity is reported as 57.2% (active). In the case of OCCNc1nc2ccccc2n1-c1ncnc2sc3c(c12)CCC3, the cytotoxicity is reported as -17.2% (inactive). For O=C(c1ccc(F)cc1)n1c(=S)nc2ccccn21, the cytotoxicity was 81.2% (active). With CS(=O)(=O)N(CC(=O)N1CCOCC1)c1ccc2c3c(cccc13)CC2 the cytotoxicity was -7.5% (inactive). With Cn1c(=O)n(C)c2cc(S(=O)(=O)N3CCCc4ccccc43)ccc21 the cytotoxicity was 14.1% (inactive). In the case of CCOc1ccc(NC(=O)NNC(=O)c2ccc(Cl)cc2Cl)cc1, the cytotoxicity is reported as -11.6% (inactive). With Cn1c(C(=O)NCCCN2CCN(c3cccc(Cl)c3)CC2)cc2c(=O)n(C)c3ccccc3c21 the cytotoxicity was 15% (inactive). For O=C(O)c1ccc(N/N=C/c2cn(-c3ccccc3)nc2-c2cccs2)cc1, the cytotoxicity was 85.2% (active). In the case of CCCC(=O)Nc1nnc(CC(=O)OCC)s1, the cytotoxicity is reported as -5.4% (inactive). In the case of O=C(O)CCCC(=O)Nc1ccccc1-n1ccnc1, the cytotoxicity is reported as -3.3% (inactive). In the case of COc1ccc(-c2cc(C(=O)NCc3ccco3)no2)cc1OC, the cytotoxicity is reported as 17.4% (inactive). With CCOC(=O)C1C(=O)OC2(CCCC2)C1C(=O)OCC (stereo unspecified) the cytotoxicity was -4.2% (inactive). For Cc1cc2c(=O)n(C)c(SCC(=O)c3cc4ccccc4o3)nc2s1, the cytotoxicity was -5.6% (inactive). In the case of O=C(CSc1nnc(-c2ccc([N+](=O)[O-])cc2)o1)Nc1ccccn1, the cytotoxicity is reported as 57% (active). In the case of Cc1cc(C)nc(Nc2n[nH]c(-c3ccccc3N)n2)n1, the cytotoxicity is reported as 37.6% (inactive). For COc1ccc(C(=O)/C=C/Nc2ccccn2)cc1, the cytotoxicity was 76.8% (active). In the case of COc1cc(NS(=O)(=O)c2ccc(NC(C)=O)cc2)cc(OC)c1, the cytotoxicity is reported as -8.5% (inactive). For C=CCn1c(C)cc(C2=NNC(=NCC)SC2)c1C, the cytotoxicity was 88% (active). With O=C(Nc1ccn(Cc2ccccc2)n1)c1cccc(F)c1 the cytotoxicity was 39.6% (inactive). With c1ccc2cc3c(NCCN4CCOCC4)ccnc3cc2c1 the cytotoxicity was 18% (inactive). For COc1ccc(C2C(C#N)=C(/N=C/N3CCOCC3)OC3=C2C(=O)CC(C)(C)C3)cc1OC (stereo unspecified), the cytotoxicity was 2.1% (inactive). In the case of COc1ccc(-c2cc(C(=O)n3cnc4ccccc43)c3ccccc3n2)cc1, the cytotoxicity is reported as 33.1% (inactive). With Clc1cccc(-c2nc3nc4ccccc4nc3n2Cc2ccco2)c1 the cytotoxicity was -6% (inactive). For CCOc1cc(N2CCOCC2)c(OCC)cc1NC(=O)c1cc(C)nc2ccccc12, the cytotoxicity was -9.1% (inactive). In the case of CS(=O)(=O)N1CCN(C(=O)c2cc3ccccc3oc2=O)CC1, the cytotoxicity is reported as 9.4% (inactive). For O=C(CN1C(=O)c2ccccc2S1(=O)=O)N1CCc2ccccc21, the cytotoxicity was 46.8% (inactive). In the case of O=C(Nc1cccc(O)c1)c1ccc(C(=O)c2ccccc2)o1, the cytotoxicity is reported as 18.6% (inactive). In the case of O=C(NCC12CC3CC(C1)CC(CNC(=O)N1CCCC1)(C3)C2)N1CCCC1, the cytotoxicity is reported as -1.2% (inactive). With CNC(=O)COC(=O)c1cc(-c2ccc(OC)cc2)nc2ccccc12 the cytotoxicity was 36.3% (inactive). For CC(Nc1nc(N2CCCC2)nc2ccccc12)c1ccccc1 (stereo unspecified), the cytotoxicity was 8.3% (inactive). For Cc1ccc(-n2nc3cc(C)c(NC(=O)c4cccnc4)cc3n2)cc1, the cytotoxicity was 34.7% (inactive). For Cc1ccc(NC(=O)CS(=O)CC(=O)N(c2ccccc2)C(C)C(=O)NC2CCCC2)cc1 (stereo unspecified), the cytotoxicity was 14.8% (inactive).

Tested on: not listed separately
Assay: lowers stimulated NF-kB luciferase signal in Jurkat – cell-based, luminescence, single concentration, T-cell NF-kB inhibitor project, confirmation (AID 435020;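 active means inhibition reaching about 45% at 4 µM in either replicate, limit read from the data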;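 further: plate controls were PMA/ionomycin stimulated DMSO wells for no effect and unstimulated DMSO wells for full effect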)
Settings: PMA/ionomycin-induced, 16 h, at 4 µM, active compounds read high
In the case of CCCCCCCCn1c2c(c(=N)c3c1CCC3)CCCC2, the inhibition is reported as 75.5% (active). In the case of O=C(c1ccc(F)cc1)n1c(=S)nc2ccccn21, the inhibition is reported as -90.8% (inactive). In the case of O=C(O)c1ccc(N/N=C/c2cn(-c3ccccc3)nc2-c2cccs2)cc1, the inhibition is reported as -14.3% (inactive). In the case of COc1ccc(C(=O)/C=C/Nc2ccccn2)cc1, the inhibition is reported as -78.9% (inactive). In the case of C=CCn1c(C)cc(C2=NNC(=NCC)SC2)c1C, the inhibition is reported as 67.5% (active). For O=C(CN1C(=O)c2ccccc2S1(=O)=O)N1CCc2ccccc21, the inhibition was 34.6% (inactive).

Target: Sentrin-specific protease 8 (Homo sapiens) (UniProt Q96LD8)
Sequence (Q96LD8 whole entry, looked up): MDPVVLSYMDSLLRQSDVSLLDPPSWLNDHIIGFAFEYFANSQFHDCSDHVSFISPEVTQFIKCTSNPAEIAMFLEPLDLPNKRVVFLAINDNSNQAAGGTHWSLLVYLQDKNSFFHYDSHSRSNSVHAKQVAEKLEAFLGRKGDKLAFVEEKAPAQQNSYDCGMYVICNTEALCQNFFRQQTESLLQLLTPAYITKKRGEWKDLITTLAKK
Assay: human SENP8 peptidase blockers, hit retest – biochemical, luminescence, single concentration, confirmation (AID 488912;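 active means mean inhibition across replicates above about 50%, limit read from the data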)
Settings: Recombinant SENP8, Z-RLRGG-aminoluciferin luminescence, 60 min; at 12.5 µM; active compounds read high
For O=C(c1ccc(F)cc1)n1c(=S)nc2ccccn21, the inhibition was 16.3% (inactive). In the case of COc1ccc(C(=O)/C=C/Nc2ccccn2)cc1, the inhibition is reported as 97.4% (active). With C=CCn1c(C)cc(C2=NNC(=NCC)SC2)c1C the inhibition was -3.3% (inactive).

Target: Sentrin-specific protease 6 (Homo sapiens) (UniProt Q9GZR1)
Sequence (Q9GZR1 628-1112 limits assumed): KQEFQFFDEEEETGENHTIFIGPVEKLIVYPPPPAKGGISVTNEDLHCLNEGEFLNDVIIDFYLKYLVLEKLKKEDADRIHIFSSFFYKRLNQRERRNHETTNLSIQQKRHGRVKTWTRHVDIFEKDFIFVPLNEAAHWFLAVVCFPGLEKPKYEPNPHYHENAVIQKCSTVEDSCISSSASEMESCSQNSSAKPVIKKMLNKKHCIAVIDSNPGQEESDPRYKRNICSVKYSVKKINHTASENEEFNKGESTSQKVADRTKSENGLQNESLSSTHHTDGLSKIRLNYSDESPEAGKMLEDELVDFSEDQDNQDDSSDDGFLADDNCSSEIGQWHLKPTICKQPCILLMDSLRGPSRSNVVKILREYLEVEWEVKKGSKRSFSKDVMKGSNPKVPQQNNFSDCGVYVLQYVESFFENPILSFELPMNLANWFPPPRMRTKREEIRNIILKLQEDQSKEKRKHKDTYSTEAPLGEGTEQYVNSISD
Assay: inhibition of human SENP6 catalytic domain – biochemical, luminescence, single concentration, confirmation (AID 488915;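 active means mean inhibition above about 50% in the one-dose retest, limit read from the data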)
Settings: recombinant SENP6, Z-RLRGG-aminoluciferin luminescence; at 12.5 µM; active compounds read high
In the case of O=C(c1ccc(F)cc1)n1c(=S)nc2ccccn21, the inhibition is reported as 14.2% (inactive). In the case of COc1ccc(C(=O)/C=C/Nc2ccccn2)cc1, the inhibition is reported as 98% (active). In the case of C=CCn1c(C)cc(C2=NNC(=NCC)SC2)c1C, the inhibition is reported as 1% (inactive).

Reference: PubChem BioAssay
